The record followed here is PubChem BioAssay (NCATS).

Inconclusive results are not listed. Where a call stands in place of a potency, no number is given. Calls of active or inactive are those of the source. Calls follow the shape of the dose curve; as a rule, active = well fitted inhibition curve with a large enough effect; inconclusive = small, poorly fitted or top-dose-only effect; inactive = flat fitted curve, though single readings scatter.

Chain of Calcium and integrin-binding protein 1 (Homo sapiens) (Q99828 whole entry, looked up): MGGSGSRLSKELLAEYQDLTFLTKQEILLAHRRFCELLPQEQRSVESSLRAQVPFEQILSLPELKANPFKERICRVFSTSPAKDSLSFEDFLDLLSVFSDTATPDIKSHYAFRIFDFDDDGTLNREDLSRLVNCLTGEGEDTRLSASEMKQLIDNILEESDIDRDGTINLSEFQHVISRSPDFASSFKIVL

The assay addresses Calcium and integrin-binding protein 1 (Homo sapiens) (UniProt Q99828). The assay can be described thus: Primary qHTS for Identification of Calcium Integrin Binding Protein 1 (CIB1) Competitor (AID 1508620). Also: top concentration of the series differs between compounds. Particulars: CIB1-GST / FITC-alphaIIb peptide fluorescence polarization; series mostly up to 114 µM. The essentials:
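Fluorescence polarization competition: GST-tagged CIB1 (1 uM final) preincubated with compound 15 min at room temperature, then FITC-labelled alphaIIb peptide (100 nM final) added. After 15 min at room temperature, polarization read at Ex 480/Em 540.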
Background: qHTS replaces the single test concentration by a dilution series.
In the case of `O=C(Nc1cc(Cc2ccccc2)ccn1)c1ccc(-c2cccc([N+](=O)[O-])c2)o1`, the Potency entry was “inactive”. As to `COc1cccc(CNc2ccc(S(=O)(=O)Nc3nc4c(C)cccc4s3)cc2)c1O`, the Potency entry is “inactive”. As to `COc1ccc(C2Nc3ccccc3C(=O)N2Cc2ccncc2)cc1COc1c(C)cc(NC(C)=O)cc1C` (stereo unspecified), the Potency entry was “inactive”.

For `O=S1(=O)N=C(Oc2cccc(C(F)(F)F)c2)c2ccccc21`, the Potency result is “inactive”. Consider `O=C(NCCc1nc2ccccc2n1CCOc1ccc(Cl)cc1)C1CCCCC1`, for which the Potency result was “inactive”. As for `Cc1ccccc1NS(=O)(=O)c1ccc2c(c1)CCC(=O)N2`, the Potency result was “inactive”.

With `Cc1cc(NC(=O)c2ccc([S+](=O)([O-])NCc3ccc(Cl)c(Cl)c3)cc2)no1`, the Potency entry was “inactive”. The result for `N#Cc1c(-c2ccc(OCCOCCOCCNC(=O)CCCC[C@@H]3SC[C@@H]4NC(=O)N[C@@H]43)cc2)no[n+]1[O-]` reads “inactive”; that for `Cc1c(C(=O)OCC2CC2)[nH]c2c1C(=O)CC(c1ccco1)C2` (stereo unspecified), “inactive”; that for `Cc1cc(N[S+](=O)([O-])c2ccc(NC(=O)Cc3ccc4c(c3)CCO4)cc2)no1`, “inactive”. The result for `O=c1c2ccccc2nc2sc(Nc3cccc(-c4ccncc4)c3)nn12` reads “inactive”; that for `CC(=O)c1ccccc1-c1ncc(C)c(NCc2ccc(-c3cccnc3)cc2)n1`, “inactive”; that for `Cc1ccc(CNc2ncnc3cc(-c4ccc5c(c4)OCO5)ccc23)o1`, “inactive”. The result for `CC(C)(C)OC(=O)N1CCN(c2ccc(NCc3cc(-c4ccc(C#N)cc4)co3)cc2)CC1` reads “inactive”. Consider `Cc1ccc(CNc2ccc(N3CCOCC3)cc2)cc1`, for which the Potency entry was “inactive”. Turning to `O=C(N1Cc2ccc(Nc3nn4c(=O)c5ccccc5nc4s3)cc2C1)C(F)(F)F`, the Potency entry is “inactive”.
